# In ChEMBL document CHEMBL4513216, “Probing the Open Global Health Chemical Diversity Library for Multistage-Active Starting Points for Next-Generation Antimalarials” (ACS Infect Dis, 2020):
# The whole screen tested about 65,000 compounds, of which about 2,100 (3.2%) showed an effect of 50% or more. The median lay at about -52%. The sample holds strong results, similar compounds and a random draw of the others, so the mix is not that of the screen.
# Tested on: Plasmodium falciparum
# Assay: Screen against P. falciparum Asexual Blood Stage (ABS), at 5uM
# Type: functional, Dd2
# Details: tested at 5 uM
row,Compound,INHIBITION [%]
1,CCOc1ccc(CSC(C)c2nc(C)no2)nc1 (centres undefined),-173
2,CN1CCN(c2cc(Sc3cccs3)nc(N)n2)CC1CCO (centres undefined),-77.1
3,O=C(NCCNC(=O)c1ccc(Br)cc1)c1ccc(O)cc1,30.3
4,Cn1cc(C2CCCN2Cc2csc(-c3ccsc3)n2)cn1 (centres undefined),-32.1
5,Cc1ccc(-c2nc(CCNC(=O)NC3CCC(O)CC3)co2)cc1 (centres undefined),-137
6,O=C(C(CNCc1ccsc1)c1ccccc1)N1CCOCC1 (centres undefined),63.6
7,c1nc2c(c(N3CCOCC3)n1)CCNCC2,-98
8,COCC1c2nnn(C)c2CCN1C(=O)COc1ccccc1OC (centres undefined),-85.8
9,CCOc1ccc(N(C)Cc2nc(C)c(C)o2)cc1,43.9
10,O=C(COc1ccccc1)N1C[C@@H]2COC[C@]2(COc2cccnc2)C1,-110
11,Cc1cc(-c2cccnc2)nc(C2CCCN2S(C)(=O)=O)n1 (centres undefined),-29.8
12,NC(=O)c1cccc(CN2CCc3c(ncn3C3CC3)C2)c1,-158
13,CCOC(=O)[C@H]1[C@@H](O)C(=O)N(C)C12CCN(C(=O)CC1CCCC1)CC2,-1.62
14,COc1ccc(-n2ccc(C(=O)NCCN3CCC(C)CC3)n2)cc1,-1.58
15,CC(C)CNC(=O)c1nc(COc2ccc3c(c2)OCO3)no1,-58.7
16,Cc1noc(C2CCN(C(=O)c3ccc(N(C)C)nc3)CC2)n1,-27
17,O=C(c1ccsc1)N1C[C@H]2CCC[C@@]2(COCc2cccnc2)C1,-29.9
18,CC(Cn1ccnc1)NC(=O)C1(c2ccc(F)cc2)CC1 (centres undefined),-96.5
19,CN(Cc1ccccc1)c1ncccc1CNC1CCSCC1,26.2
20,CC(C)C(=O)NC1CCCN(C(=O)c2ccc(O)c(Cl)c2)C1 (centres undefined),-84
21,CCc1nc(CNCC2CCCN2c2cccnn2)cs1 (centres undefined),58.7
22,O=C1CCC2(CCN(c3cccc(C(F)(F)F)n3)CC2)CN1CCO,-33.7

row,Compound,INHIBITION [%]
1,CC(=O)c1ccc(NC(=O)c2ccc3c(c2)C2(CCCCC2)CN3)cc1,20.8
2,Cc1cccc(C2CCCN2Cc2nc(N)nc(N(C)C)n2)c1C (centres undefined),-12.4
3,Cc1cnn(CCC(=O)N2CCC3(CCC(=O)N(CC4CC4)C3)CC2)c1,-49
4,CC(C)c1nnc2n1CCN(Cc1ncc(-c3ccccc3)o1)C2,62
5,COc1cccc(N2CCN(Cc3nccn3C(C)C)CC2=O)c1,-72.4
6,CC1CCC(NCCNC(=O)c2cccs2)CC1 (centres undefined),63.7
7,COc1cccc(CNCc2c(C(C)C)nn(C)c2N(C)C)c1OC,33.3
8,CN1CCCC[C@@H]2[C@H]1[C@@H](c1ccccc1)CCN2C(=O)c1ccccc1,-15.8
9,CCc1noc(CN2CCN(CCO)CC2)n1,-176
10,Cc1noc(C)c1CN1C[C@@H]2CCCO[C@@H]2[C@H](Nc2ccccn2)C1,-37.5
11,CC(=O)c1cc(CN2CCCCC2c2nc3cc(F)ccc3[nH]2)cs1 (centres undefined),12.3
12,CN1CCN(Cc2ccccc2CNC(=O)c2ccc(Br)cc2)CC1,46.2
13,CN(C)c1ncccc1CNC(=O)N1CCCC1CN1CCCC1 (centres undefined),-122
14,CC(C)c1nc(CN(C)C2CCN(CCNS(C)(=O)=O)C2)no1 (centres undefined),-20.9
15,Cc1ccc(CN(CCCn2ccnc2)Cc2cc(F)ccc2F)s1,68.8
16,N[C@H]1CN(C(=O)c2ccc(Cl)cc2O)C[C@@H]1C1CC1,33
17,CC(C)CNC(=O)c1nn(C)c(NC(=O)Cc2ccccc2)c1F,-85.1
18,CCC[C@H]1CN(S(=O)(=O)N(C)Cc2ccccc2)C[C@@H]1N,68.1
19,N[C@H]1CN(S(=O)(=O)Cc2ccccc2)C[C@@H]1C1CC1,55.5
20,NCCc1nc(N[C@@H](CO)c2ccccc2)c2ccccc2n1,-39.4
21,O=C(c1cc(-n2cccn2)ccc1Cl)N1CCC(N2CCCC2=O)CC1,-100
22,CCC(=O)N1CCC2(CC1)COCCN2Cc1ccc(F)cc1,-31.7

row,Compound,INHIBITION [%]
1,CCc1nnc2n1CCN(Cc1ccc3c(c1)OCCO3)C2,-83
2,CS(=O)(=O)N1CC2(CCN(CC3CCCCC3)CC2)Cc2ccccc21,63.8
3,COCCN1C[C@@H]2CN(S(=O)(=O)c3cccs3)C[C@@H]2C1=O,-43.2
4,Cc1sc2nc(CCN)nc(N3CCS(=O)(=O)CC3)c2c1C,-119
5,CCCn1ncc(-c2ccnc(N[C@@H]3C[C@H]4CC[C@@H]3C4)n2)c1C,-34.5
6,CCn1ccnc1CN1CCN(CC(=O)NC(C2CC2)C2CC2)CC1,61.4
7,COc1cccc(CN2CCCCCC2c2cccc(F)c2)c1O (centres undefined),57.6
8,CCOCC(=O)NCC1CCN(Cc2ccsc2)CC1,-90.6
9,NCCc1nc(N(Cc2cncs2)C2CC2)c2ccccc2n1,-30.2
10,O=S(=O)(Cc1ccc(F)cc1)NCc1nnc2n1CCC2,-90.9
11,O=C1COC2(CCN(c3ncccn3)CC2)CN1,-86
12,CCc1nc(C)c(C(=O)NCCNC(=O)c2cccs2)s1,-96.9
13,O=C(c1occc1CN1C(=O)Cc2ccccc21)N1CCCCCC1,3.14
14,CCN(Cc1noc(CC(C)C)n1)Cc1cc2ccc(F)cc2[nH]c1=O,-109
15,CN(CC1CC1)c1ccc2ccc(C(=O)NC3CCCCC3)cn12,54.6
16,Cc1cccc(C)c1Oc1ncccc1CNC(=O)C1(C)CCCNC1 (centres undefined),56.1
17,COCc1nc(CNC(=O)C(C)n2ccnc2C(C)C)no1 (centres undefined),-14.3
18,Cc1cnc(C(=O)NC(CN2CCCC2=O)c2ccccc2)cn1 (centres undefined),69.6
19,Cc1ccccc1CN(C)CC(O)COCc1ccccc1Cl (centres undefined),68.9
20,CC(CCc1ccccc1)NC(=O)CNCCCN(C)C (centres undefined),-20.5
21,CC(C)c1cc(C(=O)NCCc2nc(-c3ccncc3)n[nH]2)[nH]n1,66.4
22,CC(C)c1nnc(CN2CCCC(Cn3cncn3)C2)o1 (centres undefined),53.1

row,Compound,INHIBITION [%]
1,CC(C)n1c(=O)c2ccccc2n(CCN(C)C)c1=O,36.1
2,Cc1cc(-c2cccc3c2CCNC3)cnc1-n1cnnc1,-24.9
3,CC(C)Oc1cccc(CN2CCC(c3n[nH]c4ncccc34)CC2)c1,-51.3
4,CCOc1ccc(OCC)c(NCc2cc(C)on2)c1,-105
5,Cc1cc(C)nc(N2CCC(OCCN3CCCCC3)C2)n1 (centres undefined),13.3
6,CCC(=O)N1CCC2(CC1)C(c1cccnc1)CC(=O)N2CCOC (centres undefined),-104
7,Cc1noc(C(C)C)c1C(=O)NCc1cccc(CN(C)C)c1,-13.6
8,COCCNC(=O)c1ccc2ccc(N(C)CC3CC3)n2c1,60.1
9,CCc1noc(CN(CC)C(=O)C2CC(=O)N(Cc3ccncc3)C2)n1 (centres undefined),-125
10,Cc1ccnn1CC(=O)N(C)Cc1cnn(-c2ccccc2)c1,-96.8
11,COc1cc(Oc2ccc(C(F)(F)F)cn2)ccc1CN1CCCC1,30.2
12,CC(C)(CNc1cccc(Cl)c1)NC(=O)C1CCCN(CC(N)=O)C1 (centres undefined),-34.6
13,Cc1ccc2c(ccn2CC(=O)NC[C@@H]2CCCN3CCCC[C@H]23)c1,49
14,Cc1[nH]c2ccccc2c1CCNc1ncnc2c1CCNCC2,-68.4
15,CN(C)C(=O)CN1CCCC1c1cccc(Cc2ccccc2F)n1 (centres undefined),68.8
16,CN(C)c1ccc(CNC2=NCCCN2)cc1,-56.7
17,Cc1ccc2c(c1)C(NCc1nccn1Cc1ccccc1)CCCO2 (centres undefined),35.8
18,Cc1cc(C)n(C2CN(CC(O)c3ccc(C(F)(F)F)cc3)C2)n1 (centres undefined),65.4
19,CC(=O)N[C@H]1CN(S(=O)(=O)N(C)Cc2ccccc2)C[C@@H]1C1CC1,-59.7
20,Cn1cc(CN2CCOC3(CCCN(c4cccc(F)c4)C3)C2)cn1 (centres undefined),-5.32
21,CCN(CC)S(=O)(=O)c1ccc(CNc2cc(C)nc(C)n2)cc1,-79.3
22,Cc1cc(C)c2nc(C)c(C(=O)N3CCC(CCN(C)C)CC3)cc2c1,-87.5

row,Compound,INHIBITION [%]
1,CS(=O)(=O)N1CCC2(CC1)CN(CC1CCOC1)c1ccccc12 (centres undefined),-50.1
2,C[C@@H](N)C(=O)N1CC2(CCNCC2)c2cc(Cl)ccc21,48.2
3,CN(CC1CCCO1)c1nc(-c2cccnc2)nc2c1CCNCC2 (centres undefined),-40
4,Cc1ccc(CN(CCCN(C)C)Cc2cnc(C)n2C)o1,-17.8
5,Nc1nnnn1NCc1ccccc1C(F)(F)F,-13.1
6,N#Cc1ccc(C(=O)N2CCn3cc(CN4CCCCC4)nc3C2)cc1,-96.9
7,COc1ccc(F)c(F)c1CN1CC(=O)N(c2ccccc2C)CC1C (centres undefined),30.6
8,CN(Cc1ccco1)[C@@H]1CN(Cc2cccnc2)C[C@@H]2CCCO[C@@H]21,29.1
9,CC1COC2(CCN(C(=O)Cc3ccncc3)CC2)C1 (centres undefined),-78.3
10,Cc1nonc1CN(C)c1nc(-c2cccnc2)nc2c1CCNC2,69.5
11,Cc1cnc(N2CCC3(CC2)CC3CNC(=O)C2CCC2)nc1 (centres undefined),-57.8
12,CCS(=O)(=O)N1CCc2c(cccc2NC(=O)NCCO)C1,-14.1
13,Cc1cnn(CC2CCCN2Cc2nccn2CC(F)(F)F)c1 (centres undefined),-0.234
14,N#Cc1cccnc1N1CCC(Nc2ccccc2)C1 (centres undefined),-76.7
15,CN1CCOCC2(CCCN(C(=O)c3ccc(-n4cccc4)cc3)C2)C1 (centres undefined),28.9
16,Cc1ccc(NC2CCN(C(=O)c3c(C)nn(C)c3Cl)CC2)nn1,62.2
17,Cc1noc(Cl)c1CCC(=O)N1CCN(c2ccccc2)CC1,53
18,CCCc1cc(N2CCC(NC3CCC(O)CC3)CC2)nc(C)n1 (centres undefined),-161
19,CSCc1noc(CNS(=O)(=O)c2cccc(C(=O)NC3CC3)c2)n1,-45.3
20,CCOCCN1CCN(CCOCC(F)(F)F)CC1,-38.7
21,CC(C)c1cc(C(=O)NCCCN(C)C)nc(N2CCCC2)n1,52.7
